This is an account of results in ChEMBL document CHEMBL3988442, “University of Dundee, Small-Polar-MMV Screening Library” (2021).

Holding throughout (set-up): scale not given: direction of the effect not stated beside the values
Assay [1] deals with Protein translocase subunit SecA (Escherichia coli (strain K12)) (UniProt P10408). The experiment in a line: Assay to Identify E. coli SecA ATPase Inhibitors. The format is functional. The settings on record: 30 µM.
Assay [2] has as its target T1, Ubiquitin-activating enzyme e1, putative (Leishmania donovani (strain BPK282A1)) (UniProt E9BSI1).
T1 sequence (whole entry): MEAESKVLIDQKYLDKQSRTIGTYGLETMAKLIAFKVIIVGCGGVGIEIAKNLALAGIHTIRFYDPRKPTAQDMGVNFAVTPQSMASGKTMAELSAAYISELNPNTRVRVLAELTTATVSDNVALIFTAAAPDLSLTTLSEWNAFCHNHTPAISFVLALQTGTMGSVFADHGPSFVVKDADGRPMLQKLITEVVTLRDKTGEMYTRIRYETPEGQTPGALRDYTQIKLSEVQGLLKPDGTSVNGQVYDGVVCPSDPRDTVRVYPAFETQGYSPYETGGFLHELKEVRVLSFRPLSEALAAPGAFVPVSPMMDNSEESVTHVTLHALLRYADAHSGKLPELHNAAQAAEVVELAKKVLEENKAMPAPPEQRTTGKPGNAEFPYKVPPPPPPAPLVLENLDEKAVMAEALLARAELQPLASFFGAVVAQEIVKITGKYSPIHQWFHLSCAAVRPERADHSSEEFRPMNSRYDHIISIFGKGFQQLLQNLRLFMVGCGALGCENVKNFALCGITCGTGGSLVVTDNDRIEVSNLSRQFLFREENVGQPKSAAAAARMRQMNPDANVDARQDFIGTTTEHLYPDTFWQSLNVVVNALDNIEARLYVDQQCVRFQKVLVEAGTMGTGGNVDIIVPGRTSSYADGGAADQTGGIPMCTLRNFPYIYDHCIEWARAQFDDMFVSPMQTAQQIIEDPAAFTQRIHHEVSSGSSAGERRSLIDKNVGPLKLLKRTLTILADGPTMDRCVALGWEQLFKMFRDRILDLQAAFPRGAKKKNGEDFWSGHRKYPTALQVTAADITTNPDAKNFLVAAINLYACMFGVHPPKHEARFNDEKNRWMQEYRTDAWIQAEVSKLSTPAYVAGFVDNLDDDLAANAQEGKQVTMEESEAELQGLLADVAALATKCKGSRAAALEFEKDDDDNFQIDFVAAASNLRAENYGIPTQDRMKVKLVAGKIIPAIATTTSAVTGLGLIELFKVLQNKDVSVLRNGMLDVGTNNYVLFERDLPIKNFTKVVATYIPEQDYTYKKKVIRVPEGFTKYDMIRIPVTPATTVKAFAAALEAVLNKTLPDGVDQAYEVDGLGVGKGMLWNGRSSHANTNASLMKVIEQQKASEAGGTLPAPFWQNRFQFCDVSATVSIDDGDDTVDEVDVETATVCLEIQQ
The experiment in a line: Leishmania donovani Ubiquitin Activating Enzyme (LdE1). The assay is classed as functional. The settings on record: 30 µM.

Assay [3] concerns the target AMP-activated protein kinase, AMPK (Homo sapiens) (UniProt P54646+O43741+P54619+Q9UGJ0+Q9Y478+Q13131+Q9UGI9). Put plainly: AMP-dependent Kinase enzyme assay. An in vitro enzyme assay that detects ADP turnover that is directly proportional to AMPK activity. This uses naive AMPK that is activated during the assay with MK-8722. The assay is classed as functional. The settings on record: 30 µM.

Assay [4] addresses Sialic acid-binding Ig-like lectin 9 (Homo sapiens) (UniProt Q9Y336). Put plainly: Hs-Siglec9 ALPHAscreen SOP 20170721. The conditions noted are these: 10 µM.
The subject of the next assay is Trypanosoma cruzi. Put plainly: Trypanosoma cruzi phosphomannomutase and mannose-1-phosphate guanylyltransferase assay. The format is functional. The conditions noted are these: 10 µM.
The target of assay [5] is T2, Arginase-2, mitochondrial (Homo sapiens) (UniProt P78540).
T2 sequence (whole entry): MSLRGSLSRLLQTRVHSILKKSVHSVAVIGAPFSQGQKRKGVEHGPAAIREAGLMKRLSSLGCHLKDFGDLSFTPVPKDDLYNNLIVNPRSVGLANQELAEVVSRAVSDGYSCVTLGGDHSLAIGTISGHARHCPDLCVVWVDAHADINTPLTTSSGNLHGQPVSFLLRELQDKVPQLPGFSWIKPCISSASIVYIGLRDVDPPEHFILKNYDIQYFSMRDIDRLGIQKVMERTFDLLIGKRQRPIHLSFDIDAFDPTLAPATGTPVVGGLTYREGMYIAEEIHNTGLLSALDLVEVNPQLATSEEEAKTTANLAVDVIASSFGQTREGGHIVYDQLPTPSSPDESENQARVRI
The experiment in a line: in vitro enzyme assay to detect the production of urea directly proportional to the activity of Arginase II. Note: in the data most compounds retested in dose-response had high values. The assay is classed as functional. The conditions noted are these: 33.3 µM.

The target of assay [6] is T3, Proteasome subunit beta (Trypanosoma cruzi) (UniProt O96673).
T3 sequence (whole entry): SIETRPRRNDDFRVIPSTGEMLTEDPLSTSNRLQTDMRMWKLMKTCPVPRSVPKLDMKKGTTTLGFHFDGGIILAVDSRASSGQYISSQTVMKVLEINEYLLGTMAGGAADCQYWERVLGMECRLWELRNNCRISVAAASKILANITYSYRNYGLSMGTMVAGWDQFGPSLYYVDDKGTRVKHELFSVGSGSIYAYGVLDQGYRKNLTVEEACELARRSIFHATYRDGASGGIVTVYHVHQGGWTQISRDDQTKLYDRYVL
Put plainly: Trypanosoma cruzi proteasome chymotrypsin-like activity (TcProtChymo) assay. Note: in the data most compounds retested in dose-response had high values. The assay is classed as functional. The conditions noted are these: 9.37 µM.

A further assay is filed under the species Homo sapiens. Put plainly: To identify inhibition of the IFN signalling (Jak-Stat) pathway via expression of an eGFP reporter gene under the control of an IFN-stimulated response element (ISRE) containing MxA promoter. The assay is classed as functional. The conditions noted are these: 30 µM.
Assay [7] has as its target T4, Tyrosyl-tRNA synthetase, putative (Trypanosoma cruzi (strain CL Brener)) (UniProt Q4DSP6).
T4 sequence (whole entry): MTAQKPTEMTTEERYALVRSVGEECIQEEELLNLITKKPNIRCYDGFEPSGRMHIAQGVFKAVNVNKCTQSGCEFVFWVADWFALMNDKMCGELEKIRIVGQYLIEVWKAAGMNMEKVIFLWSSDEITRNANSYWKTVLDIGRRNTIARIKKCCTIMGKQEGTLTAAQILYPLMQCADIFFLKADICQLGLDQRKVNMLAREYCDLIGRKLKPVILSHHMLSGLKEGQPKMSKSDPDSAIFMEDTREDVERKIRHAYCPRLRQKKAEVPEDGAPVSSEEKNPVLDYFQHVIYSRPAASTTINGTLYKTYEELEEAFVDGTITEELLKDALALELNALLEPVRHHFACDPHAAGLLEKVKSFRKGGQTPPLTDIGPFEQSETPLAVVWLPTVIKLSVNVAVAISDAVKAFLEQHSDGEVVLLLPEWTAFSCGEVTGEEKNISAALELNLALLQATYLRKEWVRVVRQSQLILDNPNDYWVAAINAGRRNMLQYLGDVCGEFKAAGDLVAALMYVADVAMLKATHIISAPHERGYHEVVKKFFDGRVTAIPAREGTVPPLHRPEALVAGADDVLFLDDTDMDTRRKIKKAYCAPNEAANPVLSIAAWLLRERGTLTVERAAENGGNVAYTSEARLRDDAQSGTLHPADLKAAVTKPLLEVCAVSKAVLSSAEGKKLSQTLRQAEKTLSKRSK
Put plainly: Trypanosoma cruzi tyrosyl tRNA synthetase (TcYRS) _High Tyrosine SOP. Note: in the data most compounds retested in dose-response had high values. The format is functional. The conditions noted are these: 30 µM.

For assay [8], the target named is T4, Tyrosyl-tRNA synthetase, putative (Trypanosoma cruzi (strain CL Brener)). Put plainly: Trypanosoma cruzi tyrosyl tRNA synthetase (TcYRS) SOP. The assay is classed as functional. The conditions noted are these: 30 µM.
Assay [9] addresses Chromo domain-containing protein 1 (Saccharomyces cerevisiae (strain ATCC 204508 / S288c) (Baker's yeast)) (UniProt P32657). The experiment in a line: ScCHD-1 Enzyme Inhibition Assay. Note: in the data most compounds retested in dose-response had high values. The format is functional. The settings on record: 30 µM.

For some of these results: Potency and affinity values are given separately.

Sequence of Chromo domain-containing protein 1 (Saccharomyces cerevisiae (strain ATCC 204508 / S288c) (Baker's yeast)) (P32657 whole entry, the tested form may be a part): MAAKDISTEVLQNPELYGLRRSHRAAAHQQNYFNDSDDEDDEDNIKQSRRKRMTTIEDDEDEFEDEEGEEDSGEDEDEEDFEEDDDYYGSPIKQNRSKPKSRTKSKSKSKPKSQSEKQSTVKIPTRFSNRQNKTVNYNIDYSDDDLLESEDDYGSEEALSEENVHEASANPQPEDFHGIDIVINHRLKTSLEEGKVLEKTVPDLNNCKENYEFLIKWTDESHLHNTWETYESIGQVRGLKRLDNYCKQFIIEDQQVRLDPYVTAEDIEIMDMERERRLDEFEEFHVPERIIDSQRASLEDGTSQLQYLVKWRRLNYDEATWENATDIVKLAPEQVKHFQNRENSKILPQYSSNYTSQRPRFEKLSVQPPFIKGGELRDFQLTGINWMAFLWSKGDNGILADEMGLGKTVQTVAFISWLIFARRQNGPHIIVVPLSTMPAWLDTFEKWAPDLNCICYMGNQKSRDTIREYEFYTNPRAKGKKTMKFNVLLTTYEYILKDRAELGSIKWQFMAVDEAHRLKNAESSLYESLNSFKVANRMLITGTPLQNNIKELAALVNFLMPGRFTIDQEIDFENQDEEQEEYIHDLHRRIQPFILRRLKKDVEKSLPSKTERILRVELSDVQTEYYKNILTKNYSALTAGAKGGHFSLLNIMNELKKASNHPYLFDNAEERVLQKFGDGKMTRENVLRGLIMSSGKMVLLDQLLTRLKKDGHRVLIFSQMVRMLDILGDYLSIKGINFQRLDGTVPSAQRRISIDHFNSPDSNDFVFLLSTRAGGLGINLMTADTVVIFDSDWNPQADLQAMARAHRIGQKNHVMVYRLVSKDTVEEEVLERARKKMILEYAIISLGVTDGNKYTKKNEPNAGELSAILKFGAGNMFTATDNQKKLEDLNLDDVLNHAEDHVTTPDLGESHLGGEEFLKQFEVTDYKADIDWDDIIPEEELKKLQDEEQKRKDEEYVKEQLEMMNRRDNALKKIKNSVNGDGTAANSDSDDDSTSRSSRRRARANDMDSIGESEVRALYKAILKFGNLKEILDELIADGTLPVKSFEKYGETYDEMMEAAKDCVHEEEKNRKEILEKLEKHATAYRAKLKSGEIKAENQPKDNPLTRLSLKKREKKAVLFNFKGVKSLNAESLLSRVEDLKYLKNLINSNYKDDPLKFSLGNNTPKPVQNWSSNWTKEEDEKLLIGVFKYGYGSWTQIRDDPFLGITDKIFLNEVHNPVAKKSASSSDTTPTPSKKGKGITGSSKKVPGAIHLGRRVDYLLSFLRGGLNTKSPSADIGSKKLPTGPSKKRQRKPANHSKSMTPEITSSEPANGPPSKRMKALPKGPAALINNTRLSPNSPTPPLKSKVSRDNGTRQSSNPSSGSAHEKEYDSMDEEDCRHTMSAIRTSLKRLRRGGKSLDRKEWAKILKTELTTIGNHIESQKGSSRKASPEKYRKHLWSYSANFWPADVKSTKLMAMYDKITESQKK
Sequence of Protein translocase subunit SecA (Escherichia coli (strain K12)) (P10408 whole entry): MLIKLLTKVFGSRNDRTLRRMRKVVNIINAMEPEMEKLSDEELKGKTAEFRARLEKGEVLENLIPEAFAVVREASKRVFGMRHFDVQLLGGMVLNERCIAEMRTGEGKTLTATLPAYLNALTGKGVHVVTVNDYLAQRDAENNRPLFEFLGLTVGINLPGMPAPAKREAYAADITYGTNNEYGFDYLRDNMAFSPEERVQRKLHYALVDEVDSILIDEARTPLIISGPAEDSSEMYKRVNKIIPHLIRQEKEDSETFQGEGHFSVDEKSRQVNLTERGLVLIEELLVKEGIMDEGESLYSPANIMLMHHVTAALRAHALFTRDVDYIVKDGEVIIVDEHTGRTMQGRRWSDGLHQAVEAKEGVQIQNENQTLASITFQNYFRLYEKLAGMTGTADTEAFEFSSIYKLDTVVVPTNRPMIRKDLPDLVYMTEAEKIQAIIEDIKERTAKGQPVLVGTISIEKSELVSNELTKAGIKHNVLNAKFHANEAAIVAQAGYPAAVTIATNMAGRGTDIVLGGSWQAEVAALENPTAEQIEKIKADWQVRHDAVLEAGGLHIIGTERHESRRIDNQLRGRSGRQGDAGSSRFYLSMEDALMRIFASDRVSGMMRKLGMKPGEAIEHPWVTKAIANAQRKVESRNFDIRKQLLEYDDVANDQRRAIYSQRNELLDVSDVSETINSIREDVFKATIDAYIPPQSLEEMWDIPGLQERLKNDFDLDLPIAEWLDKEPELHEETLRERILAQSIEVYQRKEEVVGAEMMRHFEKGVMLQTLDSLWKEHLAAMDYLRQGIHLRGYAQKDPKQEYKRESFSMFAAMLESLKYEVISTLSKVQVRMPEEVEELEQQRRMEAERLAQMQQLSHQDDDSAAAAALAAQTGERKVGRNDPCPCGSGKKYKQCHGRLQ
Sequence of Sialic acid-binding Ig-like lectin 9 (Homo sapiens) (Q9Y336 whole entry): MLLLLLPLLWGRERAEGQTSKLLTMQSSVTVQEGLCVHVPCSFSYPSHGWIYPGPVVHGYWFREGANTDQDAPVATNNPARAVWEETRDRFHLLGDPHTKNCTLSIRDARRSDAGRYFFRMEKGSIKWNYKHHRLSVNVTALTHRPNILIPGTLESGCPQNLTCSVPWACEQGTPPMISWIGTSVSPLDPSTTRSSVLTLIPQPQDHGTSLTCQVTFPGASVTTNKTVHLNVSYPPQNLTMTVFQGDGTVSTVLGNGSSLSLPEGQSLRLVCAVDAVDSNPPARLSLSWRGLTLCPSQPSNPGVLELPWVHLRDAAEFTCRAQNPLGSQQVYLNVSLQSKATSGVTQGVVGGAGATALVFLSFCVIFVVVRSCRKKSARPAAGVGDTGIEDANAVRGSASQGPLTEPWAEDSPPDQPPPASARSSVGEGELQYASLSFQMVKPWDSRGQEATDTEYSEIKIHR

`COc1ccc(CN2CCOC3(CCCN(c4nnc(C)o4)C3)C2)cc1` (stereo not drawn): the Percent Effect in [1] was -4.63%; in [2], -2.74%; in [3] it was -4.05%; in assay [4], 6.97%; with Trypanosoma cruzi, 5.75%; in assay [5], 2%. Also, the Percent Effect was 10.4% in assay [6]; -9.72% in the assay listed under Homo sapiens; 4.17% in assay [7]; -1.24% in assay [8]; -4.74% in assay [9].
With `Cc1nc(CN2CCN(C(=O)c3ccn(C)c(=O)c3)CC2)cs1`, the Percent Effect in assay [1] was -3.89%; in [2], 19%; in assay [3] it was -4.58%; in assay [4], -0.681%; in the assay on Trypanosoma cruzi it was 2.15%; in assay [5] it was -4.52%. Moreover, the Percent Effect was 15.9% in [6]; 10.6% in the assay filed under Homo sapiens; 9.38% in assay [7]; 15.2% in assay [8]; -25.7% in assay [9].
In the case of `COCc1ccccc1CNCc1c(C)nn(C)c1N(C)C`, the Percent Effect in assay [1] is -5.19%; in [2], 10.8%; in assay [3], -41.2%; in [4], 6.46%; with Trypanosoma cruzi it was -0.849%; in [5], 0%. For the same molecule, the Percent Effect in [6] is -5.04%; in the assay filed under Homo sapiens, -1.56%; in assay [7], 9.36%; in [8] it was 6.17%; in [9], -5.6%.
On to `COc1ccc(CN2CCCC(Nc3cccc(F)c3)C2)cc1O` (stereo not drawn), for which the Percent Effect was -3.14% in assay [1]; 0% in assay [2]; -3.77% in [3]; -2% in assay [4]; -0.293% in the assay on Trypanosoma cruzi; -0.744% in [5]. The Percent Effect in [6] is -5.06%; in the assay filed under Homo sapiens, 53.9%; in assay [7], 2.15%; in assay [8], 6.17%; in [9], 1.38%.
Consider `Cc1nc(Nc2nnc(C)s2)cc(C2CCCN2C)n1` (stereo not drawn), for which the Percent Effect in [1] was -1.27%; in assay [2], 16%; in [3], 3.75%; in assay [4], -11.6%; with Trypanosoma cruzi, -2.95%; in assay [5], -4.43%. The Percent Effect is 15.1% in assay [6]; 29.1% in the assay listed under Homo sapiens; 2.13% in [7]; 3.85% in assay [8]; -6.23% in assay [9].
For `CCOCC1CN(S(C)(=O)=O)Cc2ncn(CC3CC3)c21` (stereo not drawn), the Percent Effect is -2.41% in assay [1]; 13.5% in assay [2]; -8.53% in assay [3]; 6.97% in assay [4]; 3.81% in the assay on Trypanosoma cruzi; -1.24% in assay [5]. Besides, the Percent Effect was 5.58% in assay [6]; -4.29% in the assay listed under Homo sapiens; 6.45% in assay [7]; 13.6% in [8]; -6.43% in assay [9].
Take `Cc1nc(-c2ccccc2)n(CC(=O)NCC(C)C)n1`: the Percent Effect in [1] is -1.39%; in [2], 13.5%; in assay [3] it was -9.59%; in assay [4], -7.18%; in the assay with Trypanosoma cruzi it was -7.08%; in [5] it was -4.01%. Besides, the Percent Effect in assay [6] was 1.62%; in the assay listed under Homo sapiens, 19.8%; in [7], 5.42%; in assay [8], 13.6%; in assay [9], -5.55%.
For the molecule `O=C(NCCCN1CCCC1=O)Nc1ccc(Br)cc1Cl`, the Percent Effect is -4.26% in assay [1]; -4% in assay [2]; 3.31% in assay [3]; 6.15% in assay [4]; 3.14% with Trypanosoma cruzi; -3.7% in [5]. The Percent Effect in [6] was 7.02%; in the assay filed under Homo sapiens, 8.83%; in assay [7], 0%; in assay [8], 2.56%; in assay [9], -2.19%.
